Screening results deposited in PubChem BioAssay by several laboratories.
PriA SSB inh: K. pneumoniae PriA-SSBct interaction inhibition. AlphaScreen SSBct-PriA binding, biotinylated peptide. inhibition, % at 33 µM. 0.6% of 430,000 active; in the data active means inhibition mostly above about 37%, no sharp cut-off; inactive means mostly below about 20%;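 further: plate controls were negative control peptide for no effect and reference peptide for full effect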
PrP UTR inh: suppresses PrP 5' UTR mRNA reporter expression | cell-based PrP 5' UTR mRNA reporter, plate reader | inhibition, % (no concentration beside the values) | 0.35% of 340,000 active | AID 488862; in the data active means inhibition above about 52%; further: 0 = median of the neutral control wells
RecA intein inh: inhibitors of M. tuberculosis RecA intein splicing | inhibition, % (test concentration not listed) | cell-free RecA intein splicing, fluorescence | AID 2221 | 0.75% of 290,000 active; in the data active means inhibition above about 30%; inconclusive means no clear call, values can overlap the other calls;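 further: 0% = vehicle wells and 100% = reference inhibitor control wells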
Target sequence (P9WHJ3 whole entry, looked up): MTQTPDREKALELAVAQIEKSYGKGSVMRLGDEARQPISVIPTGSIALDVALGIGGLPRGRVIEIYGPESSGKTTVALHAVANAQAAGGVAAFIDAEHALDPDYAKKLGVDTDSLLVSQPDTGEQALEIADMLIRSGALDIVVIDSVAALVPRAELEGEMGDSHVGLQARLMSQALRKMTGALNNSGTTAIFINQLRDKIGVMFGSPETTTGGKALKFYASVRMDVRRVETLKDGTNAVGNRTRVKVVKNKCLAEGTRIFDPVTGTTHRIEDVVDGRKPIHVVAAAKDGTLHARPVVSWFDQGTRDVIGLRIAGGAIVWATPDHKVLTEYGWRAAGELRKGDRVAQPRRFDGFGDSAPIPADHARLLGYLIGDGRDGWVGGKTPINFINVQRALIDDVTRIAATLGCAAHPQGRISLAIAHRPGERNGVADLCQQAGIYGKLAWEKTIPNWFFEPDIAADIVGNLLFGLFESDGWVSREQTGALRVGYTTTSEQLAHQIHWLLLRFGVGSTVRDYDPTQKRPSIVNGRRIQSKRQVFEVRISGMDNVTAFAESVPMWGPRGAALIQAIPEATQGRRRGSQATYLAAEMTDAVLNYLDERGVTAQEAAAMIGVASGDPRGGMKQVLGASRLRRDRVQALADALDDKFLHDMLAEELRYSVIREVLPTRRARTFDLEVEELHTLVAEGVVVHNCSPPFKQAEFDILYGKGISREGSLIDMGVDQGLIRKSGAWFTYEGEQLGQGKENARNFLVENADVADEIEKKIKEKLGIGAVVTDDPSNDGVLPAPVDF
PfHsp40 yeast: restores yeast growth despite PfHsp40 toxicity. S. cerevisiae expressing PfHsp40, growth rescue, ATP luminescence. growth rescue, % at 12.5 µM. 0.68% of 340,000 active. AID 504582; in the data active means growth rescue above about 28%, passing the limit was not always enough; inconclusive means no clear call, values can overlap the other calls;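 further: yeast W303a lacking pdr1 and pdr3 grown in galactose medium; growth measured after three days at 30 °C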
PrPC TRFRET: cell surface PrPC inhibition, primary TR-FRET screen. TR-FRET read-out. inhibition, % at 13.8 µM. P04156. 0.43% of 370,000 active; in the data active means inhibition above about 24%; further: 0% = median of the test wells and 100% = reference compound wells
BJeLR lethal: BJeLR cell viability loss; BJeLR (HRASV12) viability, CellTiter-Glo ATP luminescence, 48 h; inhibition, % (test concentration not listed); 0.17% of 300,000 active; in the data active means inhibition above about 50%; inconclusive means no clear call, values can overlap the other calls
GFP chromo cs: counter-screen: blocks GFP chromophore formation. EC50, µM. 83% of 2,100 active. cell-free GFP chromophore formation, fluorescence. shares compounds with RecA intein inh; call rule not given here
The depositor's hits bear a star; i = inactive; ? = inconclusive; . = not tested or not shown. Sampled rows, rich in hits. Any-hit rate of the full collection: about 1.9%.

SMILES	PriA SSB inh	PrP UTR inh	RecA intein inh	PfHsp40 yeast	PrPC TRFRET	BJeLR lethal	GFP chromo cs
Cn1cnnc1S(=O)(=O)C1CCN(C(=O)CNC(=O)OCc2ccccc2)CC1	-10	.	.	.	.	.	.
O=C(Nc1nc2c(s1)-c1cccc3cccc-2c13)c1cc(Cl)cc(Cl)c1	24	.	.	.	.	.	.
COC1=C(Nc2ccc(O)cc2)C(=O)c2ccccc2C1=O	46	-84	58*	-1	-26	-1	13*
O=C(NC1(O)C(=O)c2ccccc2C1=O)c1ccccc1	3	-29	50*	-2	4	-11	16*
O=C(Oc1ccc(N2C(=O)C3C4CCC(C4)C3C2=O)cc1)c1ccco1 (stereo unspecified)	10	-3	30*	1	-2	-2	>38
COc1ccc(NC2=C(NCCO)C(=O)c3ccccc3C2=O)cc1	23	-75	56*	0	-10	17	31*
COc1ccc(-c2nnc(Sc3nc4ccccc4o3)c3ccccc23)cc1	18	-26	53*	0	-3	1	1.5*
Cc1ccc(NC(=O)CC(N)=NOC(=O)c2ccccc2)cc1	-9	.	.	.	.	.	.
O=[N+]([O-])c1ccccc1N/N=C/c1ccccc1F	i	.	.	.	.	.	.
O=C(CSc1nc2c(sc3ccccc32)c(=O)n1CCc1c[nH]c2ccccc12)NCc1ccco1	-19	.	.	.	.	.	.
FC(F)(F)Oc1ccccc1CN1CC(c2nc(-c3cnccn3)no2)C1	1	.	.	.	.	.	.
COc1ccccc1C(=O)NCCC(=O)Nc1nc2ccccc2[nH]1	-3	-17	6	0	2	5	.
COC(=O)c1sccc1S(=O)(=O)N1CCC(n2cc(-c3ccccc3)nn2)C1 (stereo unspecified)	-1	.	.	.	.	.	.
CC(=O)NC1=NN(c2ccccc2)C(=O)C1	-14	-24	82*	1	-7	6	36*
Cc1nc(SCC(=O)NC(=O)NCc2ccccc2)nc(C)c1C	-15	-2	1	0	10	-2	.
CN1CCN(C(c2ccc(C(F)(F)F)cc2)c2cc(Cl)c3cccnc3c2O)CC1 (stereo unspecified)	6	.	44*	.	8	19	18*
NC(=O)c1ccccc1NC(=O)c1c[nH]c(=O)n(Cc2ccco2)c1=O	-1	.	.	.	.	.	.
O=C(O)CN1C(=O)/C(=C\c2cccc(OCc3ccc(Cl)cc3Cl)c2)SC1=S	15	-18	40*	7	3	3	21*
Cc1ccc(NC(=O)c2nc(S(=O)(=O)Cc3ccccc3C)ncc2Cl)cc1C	3	-8	39*	0	-2	27	1.3*
CC(=O)NCCn1c(SCC(=O)NCc2ccco2)nc2ccccc2c1=O	5	-8	67*	-1	-1	6	25*
COC(=O)c1ccc(C(=O)NC[C@H](OC)c2cccc(F)c2)cc1	-8	.	.	.	.	.	.
COc1ccc(NC(=O)Nc2c(O)ccc3ccccc23)cc1	-2	-34	59*	0	-2	-5	15*
CCOC(=O)CS(=O)(=O)c1nc(-c2ccc(F)cc2)cc(C(F)(F)F)n1	-14	-6	74*	0	.	29	6*
Cn1cnc([N+](=O)[O-])c1Sc1nc2ccccc2[nH]1	-5	.	13	.	9	8	.
O=C1CN(C(=O)CSc2nc3cc(Cl)ccc3c(=O)n2Cc2ccccc2)c2ccccc2N1	-7	-1	9	3	-8	-8	.
SMILES	PriA SSB inh	PrP UTR inh	RecA intein inh	PfHsp40 yeast	PrPC TRFRET	BJeLR lethal	GFP chromo cs
C/C(=C/CCC(C)C1CCC2(C)C3CCC4C(C)(C)C(=O)CCC4(C)C3=CCC12C)C(=O)O (stereo unspecified)	.	.	17	.	.	-1	.
O=C(O)CCN1C(=O)/C(=C\c2cccc(OCc3ccccc3)c2)SC1=S	-4	9	12	0	5	-5	.
Cc1cc2cc(CNC(=O)c3cccc(Br)c3)ccc2n1C	-3	.	.	.	.	.	.
C(=N\Nc1nncc2ccccc12)/c1ccccn1	.	45	38*	413*	-7	56*	10*
COc1ccc(CNC(=O)c2c(O)c3ccccc3n(-c3ccccc3)c2=O)cc1	0	.	.	.	.	.	.
COc1ccc(OC)c(S(=O)(=O)N2CCN(c3ccc(-c4ccco4)nn3)CC2)c1	-7	.	.	.	.	.	.
CCOC(=O)CC1=NN(c2ccccc2)C(=O)/C1=C\c1ccc(OC)cc1OC	0	-25	47*	0	1	-5	0.41*
CCOc1cc(/C=N\NC(=O)OC(C)(C)C)ccc1OC(=O)c1ccco1	.	-20	31*	1	1	-4	>38
CC(C)(C)c1cc(C(c2cccnc2)N2CCN(CCO)CC2)cc(C(C)(C)C)c1O (stereo unspecified)	1	-19	38*	30*	8	18	35*
COc1ccc(CCNc2nccn(-c3ccccc3OC)c2=O)cc1OC	4	.	.	.	.	.	.
O=C(NN=Cc1ccco1)C12CC3CC(CC(C3)C1)C2	-10	.	.	.	.	.	.
CCOC(=O)N1CCC(NC(=O)CSc2ccc(-c3ccccc3Cl)nn2)CC1	-1	.	.	.	.	.	.
CCCc1[nH]nc2c1C(c1cccc(OC)c1)C(C#N)=C(N)O2 (stereo unspecified)	-6	-4	42*	0	-2	8	38*
Cc1ccc(-c2nc(CN3CCCC(C(=O)N4CCOCC4)C3)c(C)o2)cc1 (stereo unspecified)	-18	-15	44*	-1	-1	-2	>38
CCOc1ccc(-n2c(=O)c3c4c(sc3n(CC(=O)NCc3ccco3)c2=O)CCCCC4)cc1	1	.	.	.	.	.	.
CCOc1ccccc1N1CCN(C(=O)c2ccc(-c3ccc(OC(C)=O)cc3)cc2)CC1	-16	-22	31*	2	3	1	>38
Oc1ccc(N=Cc2ccc(O)c(O)c2)cc1	9	-33	86*	-1	.	9	24*
COc1cc(CNc2ccc3[nH]c(=O)[nH]c3c2)ccc1OCc1ccc(F)cc1	19	-14	0	-1	8	1	.
O=C(c1c[nH]c(C(=O)C(Cl)(Cl)Cl)c1)c1ccccc1Br	-11	-13	51*	-1	-5	7	26*
O=C1c2ccccc2C(=O)c2c1ncn2-c1ccccc1	-4	-19	37*	-1	-41	3	>38
COC(=O)c1sc(-c2ccccc2)cc1NC(=O)c1cccs1	4	.	.	.	.	.	.
Cc1cc(=O)n(-c2ccc(C(=O)O)cc2)[nH]1	0	-11	94*	2	-3	1	2.8*
O=S(=O)(Nc1ccc(S(=O)(=O)Nc2ccccc2)cc1)c1ccccc1	-6	-10	4	0	1	6	.
Cc1nnc([C@H]2CCCN(S(=O)(=O)N(C)C)C2)s1	-12	.	.	.	.	.	.
Cn1c(NC2CCCCC2)cc(=O)n(C)c1=O	1	-27	0	-2	-4	-5	.
O=C(N/N=C/c1ccc([N+](=O)[O-])o1)c1ccc(O)cc1	.	-18	56*	-1	-45	18	>38
Cn1cc(/C=C2/SC(=Nc3ccc(O)cc3)NC2=O)c2ccccc21	-9	.	.	.	.	.	.
Cc1c(Cl)cccc1NC(=O)c1ccc(=O)n(Cc2ccc(F)cc2)n1	-5	.	.	.	.	.	.
CN(CC#CCNS(=O)(=O)c1cccc(Cl)c1)Cc1ccccc1	9	.	.	.	.	.	.
O=C(Nc1cccc(F)c1)N1CCC(c2ccccc2)CC1	-7	-17	38*	2	24	0	>38
